Hits are enriched below; roughly 19% of the tested compounds scored in any of these assays.
IL1B secr inh – inhibitors of inflammasome signaling (IL-1 beta secretion) | THP-1 LPS/ATP IL-1B secretion, AlphaLISA, 16 h; active compounds read low | activity change, % at 57.5 µM | 4.7% of 360,000 active; in the data active = activity change below about -50%; inconclusive = mostly about -30% to -49%
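THP-1 cells pretreated 1 hr with compounds (up to 57.5 uM final), then stimulated with LPS (250 ng/mL final) plus ATP (1.25 mM final); secreted IL-1B measured by AlphaLISA after 16 hr, decreased signal indicating inhibition.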
HepG2 tox – kills HepG2 cells in TGF-b inhibitor counter-screen | HepG2 CAGA-GFP viability, ATP luminescence, 18 h | Potency, µM (titrated, usually from 46.1 µM), actives largely listed as cytotoxic | 0.76% of 410,000 active | AID 588856
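CellTiter-Glo luminescence gave cytotoxicity after 18 hours at 37 degrees C. The cells were HepG2 CAGA-GFP in 1% FBS DMEM, stimulated with 500 pg/mL TGF-beta after compound addition. %Activity was normalised to no-cell wells (complete cell-killing) and DMSO (no toxicity), and curves were fitted and classified.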
TDP1 cell noCPT – qHTS for Inhibitors of human tyrosyl-DNA phosphodiesterase 1 (TDP1): qHTS in cells in absence of CPT | DT40 Tdp1-/- hTDP1 cells, no CPT, ATP luminescence, 48 h | Potency, µM (highest dose often 46.2 µM), hits mostly inhibitors | 15% of 420,000 active | AID 686978, 2013; note: nearly all actives have a fitted effect of over 55% in size
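DT40 Tdp1-/-;hTDP1 cells, no CPT (DMSO vehicle only), 400 cells/well; compounds pin-transferred; ≥48 hr, 37 °C; CellTiter-Glo 30 min RT dark, luminescence read.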
TDP1 cell CPT – growth inhibition of DT40 Tdp1-/-;hTDP1 cells with camptothecin (screen for TDP1 inhibitors); chicken DT40 Tdp1-/-;hTDP1 cells + 20 nM CPT, ATP luminescence, 48 h; Potency, µM (top dose mostly 46.2 µM), hits mostly inhibitors; 12% of 420,000 active; note: nearly all actives have a fitted effect of over 55% in size
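Chicken DT40 Tdp1-/- cells complemented with human TDP1, 400 cells/well, exposed to compounds plus 20 nM camptothecin for at least 48 h at 37 C; viability read as ATP content by CellTiter-Glo luminescence.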
TDP1 block – blocks human tyrosyl-DNA phosphodiesterase 1. recombinant TDP1, AlphaScreen DNA substrate cleavage. Potency, µM (doses to about 130 µM), most hits filed as inhibitors. 0.28% of 350,000 active; note: nearly all actives have a fitted effect of over 40% in size
Target sequence (Q9NUW8 whole entry, looked up): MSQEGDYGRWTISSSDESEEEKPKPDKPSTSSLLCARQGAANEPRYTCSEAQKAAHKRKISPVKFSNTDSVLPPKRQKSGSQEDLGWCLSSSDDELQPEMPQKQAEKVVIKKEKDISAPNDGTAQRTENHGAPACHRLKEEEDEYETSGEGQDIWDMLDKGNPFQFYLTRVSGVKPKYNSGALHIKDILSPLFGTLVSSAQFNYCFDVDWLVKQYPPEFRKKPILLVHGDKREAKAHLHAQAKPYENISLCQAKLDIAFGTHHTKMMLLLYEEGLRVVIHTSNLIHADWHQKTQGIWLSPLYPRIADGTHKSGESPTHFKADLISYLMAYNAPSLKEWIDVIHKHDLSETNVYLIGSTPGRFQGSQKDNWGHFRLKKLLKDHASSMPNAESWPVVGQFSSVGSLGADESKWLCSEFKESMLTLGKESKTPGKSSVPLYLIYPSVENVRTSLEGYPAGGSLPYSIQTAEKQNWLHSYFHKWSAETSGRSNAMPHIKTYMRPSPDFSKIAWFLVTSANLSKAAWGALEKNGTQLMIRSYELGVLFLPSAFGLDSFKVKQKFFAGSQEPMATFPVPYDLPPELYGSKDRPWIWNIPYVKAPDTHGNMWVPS
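Signal: AlphaScreen proximity between streptavidin donor and anti-FITC acceptor beads on intact substrate. Reaction: Tdp1 1 nM, substrate 15 nM final, 5 min RT after 15 min compound preincubation.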
TGFb inhibitor – blocks TGF-b signaling; HepG2 CAGA-GFP TGF-b/SMAD3 reporter, GFP fluorescence, 18 h; TGF-beta stimulated, 500 pg/mL final; Potency, µM (highest dose often 46.1 µM), usual class: inhibitors; 1.2% of 410,000 active; AID 588855; note: nearly all actives have a fitted effect of over 65% in size
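Inhibition of TGF-beta-driven CAGA-GFP reporter expression in HEPG2 cells is measured by cellular GFP fluorescence after 18 h stimulation with 500 pg/mL recombinant TGF-beta in 1% FBS medium at 37 degrees C.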
A number is an active result; – = inactive; ? = inconclusive; · = no result shown; [ ] = another dose, or the depositor's remark. Unless noted, calls come from the whole dose curve; as a rule, active = well fitted curve in the direction sought with a large enough effect; inconclusive = small, poorly fitted or top-dose-only effect, or another doubt; inactive = no such curve, though single readings can be large; an effect the other way counts as inactive or inconclusive.

SMILES	IL1B secr inh	HepG2 tox	TDP1 cell noCPT	TDP1 cell CPT	TDP1 block	TGFb inhibitor
COC(CNC(=O)c1cccnc1)OC	–	–	–	–	–	–
Nc1c(-c2nc(-c3cccs3)no2)nnn1-c1cccc(Cl)c1	·	–	–	–	–	–
Cc1cccc(N2C(S)=C(C#N)C(=O)NC2c2cccs2)c1 (configuration not stated)	–	–	13µM	14.6µM	–	–
Cc1ccc(NC(=O)c2cc3c(Cl)nc4ccc(C)cc4c3s2)c(Cl)c1	·	–	?	–	–	–
COc1ccc(-c2noc(C3CCCN(C(=O)c4cccc(C)c4)C3)n2)cc1 (configuration not stated)	?	–	16µM	16µM	·	?
Cc1ccc(-c2nc3scc(CCNC(=O)Cc4ccc(Cl)cc4)n3n2)cc1	·	–	18µM	15µM	–	–
COC(=O)c1ccc(NC(=O)CSc2nc(=O)n(Cc3ccco3)c3c2CCC3)cc1	·	–	?	–	–	?
O=C(NCCS(=O)(=O)N1CCN(c2ccccc2F)CC1)c1ccccc1C(F)(F)F	·	–	?	?	–	?
O=C(Cn1c2[n+](c3ccc(C(F)(F)F)cc31)CCCCC2)c1ccc2c(c1)OCCO2	–	–	20.6µM	?	–	–
O=C1CCCC=C1[C@@H](O)COCc1ccccc1	·	·	·	·	–[21 µM]	·
COCCCNc1ncnc2ccc(C)cc12	–	–	18.4µM	16.4µM	–	?
O=C(CCCN1C(=O)c2cccnc2Oc2ccc(Cl)cc21)NCc1ccc(F)cc1	·	–	?	?	–	–
O=C(CN1CCN(C(=O)CCC(=O)N2CCC(c3ccccc3)=N2)CC1)Nc1cccc(F)c1	?	–	16µM	16µM	·	–
Cc1ccc(S(=O)(=O)c2c(N)n(CCCO)c3nc4ccccc4nc23)cc1	–	–	–	–	–	–
Cc1ccc(OCC(=O)Nc2ccc(N3CCN(C(=O)c4ccco4)CC3)cc2)cc1C	-82	–	?	?	–	–
COc1cccc(N(CC(=O)NCC2CCCO2)C(=O)CCC(=O)Nc2nccs2)c1 (configuration not stated)	–	–	–	–	–	–
COc1cc(/C=C/C(=O)N2CCC=CC2=O)cc(OC)c1OC	-103	–	1.8µM	2.1µM	–	?
CCN(CC)CCNC(=O)c1ccc(NS(C)(=O)=O)cc1	·	·	–	–	·	·
COc1ccc(NC(=O)c2cc(-c3cc(C)cc(C)c3O)n[nH]2)cc1Cl	-79	–	?	21µM	–	?
CC(C)OCCCNC(=O)CN1CCN(Cc2ccccc2Cl)C1=O	–	–	18.4µM	?	–	–
CCc1ccccc1N(C)C(=O)c1cc2c(=O)oc3ccccc3c2s1	·	–	?	–	–	?
CC1C(=O)N(Cc2cn(Cc3ccco3)nn2)CCS(=O)(=O)N1Cc1ccc(-c2ccccc2C(F)(F)F)cc1 (configuration not stated)	-59.5	–	?	?	·	?
CCOC(=O)c1c(-c2cc(OC)c(OC)c(OC)c2)csc1N	–	–	?	23.1µM	·	–
O=C1C(=NO)CCc2ccccc21	-77.9	–	20.6µM	20.6µM	·	?
Nc1ccc(N)c(C(=O)O)c1	–	–	?	?	0.28µM	–
COc1ccc(CNC(=O)CSc2ncc(S(=O)(=O)c3ccc(C)c(Cl)c3)c(=O)[nH]2)cc1	·	–	·	·	–	–
COc1cccc(-c2nc(-c3ccccc3)no2)c1	–	–	–	–	?	–
COC(=O)c1ccc(Cn2nnc3sc4c(c3c2=O)CCC(C)C4)cc1 (configuration not stated)	·	–	?	?	–	–
COc1ccc(OCC(=O)Nc2ccc(N3CCN(C(=O)c4ccccc4C)CC3)cc2)cc1	–	–	?	26µM	–	–
CCCCCC/C=N/Nc1nnc(Cc2ccc(OC)c(OC)c2)c(=O)[nH]1	–	–	?	?	·	–
